Here are results for 6 molecules from PubChem BioAssay (NCATS).

In test [1] the target is Lysosomal acid glucosylceramidase (Homo sapiens) (UniProt P04062). Briefly: Glucocerebrosidase-p2 (AID 348; in the data active = potency below about 10 µM; note: potency is the fitted concentration of half-maximal effect). The conditions noted are these: purified GBA, blue fluorogenic substrate, 40 min. An outline of the steps: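 Compounds titrated from 0.6 nM upwards against 0.2 nM enzyme in pH 5.9 citric acid/KH2PO4, taurocholate, tween-20; blue fluorogenic substrate 80 uM, 40 min room temperature, stopped and read Ex 365/Em 440 for AC50.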
Lysosomal acid glucosylceramidase (Homo sapiens), sequence (P04062 whole entry, looked up): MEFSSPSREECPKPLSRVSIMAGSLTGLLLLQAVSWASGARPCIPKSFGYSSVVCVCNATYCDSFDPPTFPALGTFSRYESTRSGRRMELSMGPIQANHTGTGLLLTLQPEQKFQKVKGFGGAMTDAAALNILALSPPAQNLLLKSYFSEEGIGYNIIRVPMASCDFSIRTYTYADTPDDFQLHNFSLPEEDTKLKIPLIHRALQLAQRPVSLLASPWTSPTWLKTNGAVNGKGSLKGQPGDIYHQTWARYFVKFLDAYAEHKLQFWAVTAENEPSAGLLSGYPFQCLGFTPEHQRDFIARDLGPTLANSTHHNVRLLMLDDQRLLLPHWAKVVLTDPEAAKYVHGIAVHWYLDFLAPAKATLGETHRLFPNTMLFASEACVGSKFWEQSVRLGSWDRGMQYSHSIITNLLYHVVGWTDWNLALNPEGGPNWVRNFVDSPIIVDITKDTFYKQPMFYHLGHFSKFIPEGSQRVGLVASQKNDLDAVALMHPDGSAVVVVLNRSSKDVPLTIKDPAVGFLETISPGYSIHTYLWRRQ

Test [2] can be described thus: AP1 Signaling Pathway (AID 357; active = well fitted curve in either direction with a large enough effect, not every such curve was filed as active;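 note: ME-180 reporter cells stimulated with EGF at its EC50 level; % is set by controls: 0 for no effect and ±100 for the full control effect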). The conditions noted are these: ME-180 AP-1-bla reporter, EGF-induced, beta-lactamase ratio, 5 h; at 7.69 µM (top of the series) unless noted. Summed up:
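Read-out was the 460nm/530nm emission ratio (excitation 405nm) after CCF4 loading for 2.5 hours at room temperature. Cells carried an AP-1-driven beta-lactamase reporter, were stimulated with EC50 EGF plus compound for 5 hours, and AC50 values came from titrations.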

Test [3] has as its target Cytochrome P450 1A2 (Homo sapiens) (UniProt P05177). Briefly: p450-cyp1a2 (AID 410; calls by dose curve; note: potency is the fitted concentration of half-maximal effect). The conditions noted are these: recombinant CYP1A2, luciferin-ME demethylation, luminescence; series mostly up to 57 µM. Summed up:
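Luminescent readout of luciferin formed from Luciferin-ME by human CYP1A2; data normalized against complete inhibition by 57 uM furafylline. Enzyme 20nM, substrate 100uM at Km, 100mM KPO4 buffer, 60 min reaction at room temperature.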

Test [4] is described as follows: NFAT Signaling Pathway (AID 444; active = well fitted curve in either direction with a large enough effect, not every such curve was filed as active;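 note: carbachol stimulus at about its EC50 of 1 µM final; % is set by controls: 0 for no effect and ±100 for the full control effect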). Conditions: Jurkat NFAT-bla M1, carbachol, beta-lactamase ratio, 5 h; at 7.69 µM (top of the series) unless noted. An outline of the steps:
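Jurkat cells with NFAT-driven β-lactamase reporter and co-expressed M1 receptor, stimulated with carbachol (final 1 uM, ~EC50), compound titration, 5 h at 37 °C. CCF4 loaded 1 h at RT; 460/530 nm ratio gave %activity and AC50.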

Test [5] has as its target Glucocorticoid receptor (Homo sapiens) (UniProt P04150). Briefly: GR-GFP Redistribution (AID 450;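 active = compounds whose dose series gives a full or clear partial fitted curve of increased nuclear translocation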; note: potency is the fitted concentration of half-maximal effect). The conditions noted are these: U2OS GR-GFP nuclear translocation, laser cytometry, 2 h.
Test [6] shares this target. Briefly: GR-EFC Redistribution (AID 451; calls by dose curve; note: potency is the fitted concentration of half-maximal effect). Conditions: CHO-K1 GR-EFC translocation, beta-gal luminescence, 2 h. An outline of the steps:
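CHO-K1 cells expressing nuclear EA and GR-ED fragments of b-gal; compounds titrated up to 46 uM final, 2 h at 37 C. GR nuclear translocation read as complemented b-gal luminescence after 1 h RT detection.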

The target in test [7] is Cytochrome P450 3A4 (Homo sapiens) (UniProt P08684). The test is described as follows: qHTS Assay for Inhibitors and Substrates of Cytochrome P450 3A4 (AID 884). Note: nearly all actives have a fitted effect of over 50% in size. Note: potency is the fitted concentration of half-maximal effect. The conditions noted are these: recombinant CYP3A4, Luciferin-PPXE luminescence; series mostly up to 57.1 µM. An outline of the steps: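 20 nM human CYP3A4 with 25 uM Luciferin-PPXE (at KM) in 200 mM KPO4, preincubated 10 min with compound; NADPH regeneration started a 60 min RT reaction. Luciferin detected by luminescence, normalized to 57 uM ketoconazole as full inhibition.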
Cytochrome P450 3A4 (Homo sapiens), sequence (P08684 whole entry, looked up): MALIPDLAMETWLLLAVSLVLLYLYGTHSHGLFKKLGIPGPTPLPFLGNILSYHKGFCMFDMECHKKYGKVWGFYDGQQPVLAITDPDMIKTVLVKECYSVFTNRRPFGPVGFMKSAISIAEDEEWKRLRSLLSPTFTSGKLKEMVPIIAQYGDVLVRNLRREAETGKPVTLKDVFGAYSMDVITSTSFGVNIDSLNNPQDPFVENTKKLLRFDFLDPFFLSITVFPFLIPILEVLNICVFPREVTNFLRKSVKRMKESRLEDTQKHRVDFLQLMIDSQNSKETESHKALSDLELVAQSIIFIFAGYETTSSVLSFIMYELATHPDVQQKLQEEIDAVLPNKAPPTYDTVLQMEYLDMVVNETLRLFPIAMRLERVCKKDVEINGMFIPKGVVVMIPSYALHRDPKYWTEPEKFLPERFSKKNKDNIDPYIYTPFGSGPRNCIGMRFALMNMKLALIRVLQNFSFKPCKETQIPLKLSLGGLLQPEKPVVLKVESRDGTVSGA
A general note: Quantitative high-throughput screening tests each substance at several concentrations.

Test [8] in a line: qHTS Assay for Lipid Storage Modulators (AID 1519; calls by dose curve). Conditions: Drosophila S3 cells, BODIPY lipid droplet/cell ratio, laser cytometry, cells loaded with oleic acid; for activity change, negative = inhibition: at 57.5 µM (top of the series). An outline of the steps: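 Cells seeded at 5,000 per well were treated with compounds over a concentration series and loaded with oleic acid (400 uM, as added). Lipid droplet fluorescence (488 nm excitation, 500-530 nm channel) was read by laser-scanning cytometry and normalized to 20 uM Triacsin C.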

The target in test [9] is Dual specificity protein kinase CLK4 (Homo sapiens) (UniProt Q9HAZ1). Briefly: qHTS Assay for Inhibitors of CDC-like Kinase 4 (Kinase-Glo Assay) (AID 1770). Note: nearly all actives have a fitted effect of over 65% in size. Note: potency is the fitted concentration of half-maximal effect. Conditions: recombinant Clk4, Kinase-Glo ATP depletion luminescence; series mostly up to 66.7 µM. An outline of the steps:
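Substrate mix (RS peptide 100 uM, ATP 1 uM) dispensed, compound pinned in, then Clk4 added to 25 nM final. Incubated 4.5 h at RT; Kinase-Glo reagent added, luminescence read after 5 min.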

Test [10] has the same target. Briefly: qHTS Assay for Inhibitors of CDC-like Kinase 4 (ADP-Glo Assay) (AID 1771). Note: nearly all actives have a fitted effect of over 70% in size. Note: potency is the fitted concentration of half-maximal effect. Conditions: recombinant CLK4, ADP-Glo luminescence; series mostly up to 80 µM. An outline of the steps:
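Luminescence from ADP-Glo reports ADP produced by 25 nM Clk4 acting on 100 uM RS repeat peptide with 1 uM ATP over 1 hr at room temperature; residual ATP is depleted before ADP is converted to ATP for detection.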

The target of test [11] is Ubiquitin carboxyl-terminal hydrolase 1 (Homo sapiens) (UniProt O94782). The test is described as follows: Inhibitors of USP1/UAF1: Pilot qHTS (AID 504865).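 Note: rhodamine fluorescence freed from ubiquitin-rhodamine substrate followed over time; top concentration of the series differs between compounds; % is set by controls: 0 for no effect and ±100 for the full control effect; nearly all actives have a fitted effect of over 35% in size.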 Conditions: purified USP1/UAF1, Ub-rhodamine cleavage fluorescence; series mostly up to 54.9 µM. An outline of the steps: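 In 50mM HEPES pH 7.8 containing 0.5mM EDTA, 1mM TCEP, 0.1 mg/ml BSA and 0.01% Tween-20, 1nM USP1/UAF1 is exposed to compound for 15 min, then Ub-Rho (150nM final) is added and fluorescence is read over time.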
Ubiquitin carboxyl-terminal hydrolase 1 (Homo sapiens), sequence (O94782 whole entry, looked up): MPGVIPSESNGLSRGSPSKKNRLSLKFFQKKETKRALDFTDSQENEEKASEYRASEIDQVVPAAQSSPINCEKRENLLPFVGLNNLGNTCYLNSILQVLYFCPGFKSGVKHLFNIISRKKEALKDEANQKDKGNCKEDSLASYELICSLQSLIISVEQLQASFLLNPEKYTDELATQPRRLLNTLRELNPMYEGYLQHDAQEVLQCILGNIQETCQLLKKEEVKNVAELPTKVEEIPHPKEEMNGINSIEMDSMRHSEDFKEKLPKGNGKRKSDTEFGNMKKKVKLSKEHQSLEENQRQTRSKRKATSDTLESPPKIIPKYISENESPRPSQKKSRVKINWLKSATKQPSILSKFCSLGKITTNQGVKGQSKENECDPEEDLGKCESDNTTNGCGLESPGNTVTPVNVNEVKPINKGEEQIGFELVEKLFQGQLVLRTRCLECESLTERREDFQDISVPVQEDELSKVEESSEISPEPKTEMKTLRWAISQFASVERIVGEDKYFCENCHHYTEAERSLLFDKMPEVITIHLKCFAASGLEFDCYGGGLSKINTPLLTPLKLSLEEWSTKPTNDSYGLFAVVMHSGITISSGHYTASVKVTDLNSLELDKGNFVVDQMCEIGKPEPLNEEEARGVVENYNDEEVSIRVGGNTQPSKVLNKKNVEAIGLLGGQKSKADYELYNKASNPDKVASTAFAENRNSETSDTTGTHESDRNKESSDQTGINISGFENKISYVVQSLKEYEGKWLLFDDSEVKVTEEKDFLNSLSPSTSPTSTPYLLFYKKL

The nature of test [12]: Primary qHTS for small molecule stabilizers of the endoplasmic reticulum resident proteome: Secreted ER Calcium Modulated Protein (SERCaMP) assay (AID 1508630). Note: % is set by controls: 0 for no effect and ±100 for the full control effect. Conditions: SH-SY5Y GLuc-SERCaMP (Gaussia luciferase released on ER calcium loss) secretion, thapsigargin, luminescence; series mostly up to 38.4 µM. An outline of the steps: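 GLuc-SERCaMP-expressing SH-SY5Y cells, pretreated 16 h with compound, are challenged with thapsigargin to empty ER calcium stores; after 4 h, coelenterazine is added directly to the medium and luminescence is imaged.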

Test [13] in a line: Stat Signaling Pathway (AID 446; active = well fitted curve in either direction with a large enough effect, not every such curve was filed as active;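 note: ME-180 cervical cancer cells given 40 pM IL-6 alongside compound; SIE-controlled beta-lactamase reporter measured as 460/530 nm FRET emission ratio; % is set by controls: 0 for no effect and ±100 for the full control effect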). The conditions noted are these: ME-180 SIE beta-lactamase reporter, IL-6 stimulated, 5 h; at 7.69 µM (top of the series) unless noted. An outline of the steps: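 ME-180 cells carrying a SIE-driven beta-lactamase reporter are stimulated with 40 pM IL-6 for 5 h at 37C in the presence of compound. The 460/530 nm FRET substrate ratio is read after 2.5 h at RT. Data are normalised to 300 pM IL-6 and to 125 nM JAK inhibitor controls.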

Test [14] deals with Mitogen-activated protein kinase 10 (Mus musculus) (UniProt Q61831). Briefly: JNK3 AlphaScreen Assay (AID 530; active = well fitted curve in either direction with a large enough effect, not every such curve was filed as active). Conditions: JNK3 lysate, c-Jun phosphorylation; series mostly up to 57.1 µM. An outline of the steps: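 Pre-activated (IL-1β/TNFα) JNK3 in HepG2 lysates phosphorylates biotin-GST-cJun(1-79), 10 uM ATP; anti-phospho-cJun(Ser73) AlphaScreen read at room temperature, pH 7.6 Tris buffer. Compounds pre-incubated 15 min as titrations.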
(In general: In Alpha technology, singlet oxygen from a donor bead excites a nearby acceptor bead.)

For test [15], the target named is 3',5'-cyclic-AMP phosphodiesterase 4B (Homo sapiens) (UniProt Q07343). The test is described as follows: qHTS Assay for Inhibitors of PDE-IV (AID 607; active = well fitted activation curve with a large enough effect in the main read-out, with a control signal flat, not every such curve was filed as active; note: % of control where 0% means no effect). The conditions noted are these: HEK293 ACTOne CNG channel cells, membrane potential fluorescence; series mostly up to 22.9 µM. An outline of the steps: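 HEK293 ACTOne cells with CNG channel (1000/well), endogenous PDE4; membrane potential dye, compounds up to 22.9 uM final. Fluorescence Ex 535/Em 590; RO 20-1724 (100 uM final) as reference.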
3',5'-cyclic-AMP phosphodiesterase 4B (Homo sapiens), sequence (Q07343 whole entry, looked up): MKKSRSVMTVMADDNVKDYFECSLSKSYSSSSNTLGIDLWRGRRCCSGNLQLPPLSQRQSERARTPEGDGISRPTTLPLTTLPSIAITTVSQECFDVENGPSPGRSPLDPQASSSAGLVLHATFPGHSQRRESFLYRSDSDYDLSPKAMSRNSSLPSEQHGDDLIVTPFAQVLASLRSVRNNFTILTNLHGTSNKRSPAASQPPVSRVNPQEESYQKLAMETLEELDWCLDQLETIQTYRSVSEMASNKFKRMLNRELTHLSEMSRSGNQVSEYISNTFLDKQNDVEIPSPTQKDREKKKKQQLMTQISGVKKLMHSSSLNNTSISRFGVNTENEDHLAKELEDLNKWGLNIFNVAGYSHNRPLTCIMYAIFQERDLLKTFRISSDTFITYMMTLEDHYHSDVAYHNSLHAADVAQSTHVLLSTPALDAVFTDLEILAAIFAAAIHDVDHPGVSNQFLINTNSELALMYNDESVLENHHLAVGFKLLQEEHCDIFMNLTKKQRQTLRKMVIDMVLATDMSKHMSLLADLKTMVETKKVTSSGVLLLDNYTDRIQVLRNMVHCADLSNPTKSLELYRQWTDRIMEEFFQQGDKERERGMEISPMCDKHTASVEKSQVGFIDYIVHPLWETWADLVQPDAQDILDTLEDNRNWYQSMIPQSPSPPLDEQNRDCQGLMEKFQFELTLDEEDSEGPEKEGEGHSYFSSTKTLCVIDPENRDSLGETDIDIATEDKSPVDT

For test [16], the target named is Cytochrome P450 2C9 (Homo sapiens) (UniProt P11712). Briefly: qHTS Assay for Inhibitors and Substrates of Cytochrome P450 2C9 (AID 883). Note: potency is the fitted concentration of half-maximal effect; nearly all actives have a fitted effect of over 60% in size. Conditions: recombinant CYP2C9, luciferin-H luminescence, 60 min; series mostly up to 57.1 µM. An outline of the steps:
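Signal: luciferase luminescence reporting luciferin produced by CYP2C9. Conditions: 10nM enzyme, Luciferin-H 100uM at KM, 25mM KPO4, 37C, 60 min NADPH-driven reaction. Reference: 57uM sulphaphenazole as 100% inhibition.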

Test [17] concerns the target Cytochrome P450 3A4 (Homo sapiens) (UniProt P08684). The test is described as follows: qHTS Assay for Activators of Cytochrome P450 3A4 (AID 885). Note: nearly all actives have a fitted effect of over 65% in size. Conditions: recombinant CYP3A4, Luciferin-PPXE luminescence, 60 min; series mostly up to 57.1 µM. An outline of the steps: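 Human CYP3A4 (20 nM) with Luciferin-PPXE at 25 uM (its KM) in 200 mM KPO4; 10 min compound preincubation, then NADPH regeneration and 60 min reaction at RT. Luciferin read by luminescence; normalized to 57 uM ketoconazole full inhibition.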

The mark [18] stands for this setting: measured here: cell count channel max response.
The mark [19] stands for this setting: measured here: lipid channel max response.

Inconclusive results are not listed. Active and inactive are the calls of the source. Unless noted, calls come from the whole dose curve; as a rule, active = well fitted curve in the direction sought with a large enough effect; inconclusive = small, poorly fitted or top-dose-only effect, or another doubt; inactive = no such curve, though single readings can be large; an effect the other way counts as inactive or inconclusive.

Dual specificity protein kinase CLK4 (Homo sapiens), sequence (Q9HAZ1 whole entry, looked up): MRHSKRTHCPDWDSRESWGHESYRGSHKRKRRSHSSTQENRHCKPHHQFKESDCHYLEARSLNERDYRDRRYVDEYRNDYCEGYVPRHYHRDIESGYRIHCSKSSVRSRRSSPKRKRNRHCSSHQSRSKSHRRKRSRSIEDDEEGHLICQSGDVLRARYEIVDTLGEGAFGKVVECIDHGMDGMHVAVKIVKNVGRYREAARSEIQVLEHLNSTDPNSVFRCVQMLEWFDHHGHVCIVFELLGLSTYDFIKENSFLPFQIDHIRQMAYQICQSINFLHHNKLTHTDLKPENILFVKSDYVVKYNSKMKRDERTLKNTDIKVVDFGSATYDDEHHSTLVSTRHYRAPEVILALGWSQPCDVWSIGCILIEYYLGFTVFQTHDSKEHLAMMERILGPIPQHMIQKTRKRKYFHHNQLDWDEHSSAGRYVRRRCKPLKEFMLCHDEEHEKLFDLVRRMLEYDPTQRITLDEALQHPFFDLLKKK
Cytochrome P450 1A2 (Homo sapiens), sequence (P05177 whole entry, looked up): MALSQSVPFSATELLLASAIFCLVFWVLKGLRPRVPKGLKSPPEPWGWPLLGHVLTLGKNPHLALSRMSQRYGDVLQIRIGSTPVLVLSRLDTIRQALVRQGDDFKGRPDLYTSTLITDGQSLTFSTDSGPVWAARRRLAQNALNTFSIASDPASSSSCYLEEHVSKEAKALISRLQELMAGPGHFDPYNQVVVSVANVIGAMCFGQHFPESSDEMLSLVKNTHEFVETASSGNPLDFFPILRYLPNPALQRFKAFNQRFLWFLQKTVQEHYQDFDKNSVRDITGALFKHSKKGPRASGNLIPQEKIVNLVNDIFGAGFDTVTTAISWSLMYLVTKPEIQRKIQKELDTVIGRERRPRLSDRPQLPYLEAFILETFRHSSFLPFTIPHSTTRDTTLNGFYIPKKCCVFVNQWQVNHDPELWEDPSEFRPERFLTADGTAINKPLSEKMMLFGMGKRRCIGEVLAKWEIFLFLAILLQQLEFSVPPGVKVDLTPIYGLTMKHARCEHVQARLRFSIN
Glucocorticoid receptor (Homo sapiens), sequence (P04150 whole entry, looked up): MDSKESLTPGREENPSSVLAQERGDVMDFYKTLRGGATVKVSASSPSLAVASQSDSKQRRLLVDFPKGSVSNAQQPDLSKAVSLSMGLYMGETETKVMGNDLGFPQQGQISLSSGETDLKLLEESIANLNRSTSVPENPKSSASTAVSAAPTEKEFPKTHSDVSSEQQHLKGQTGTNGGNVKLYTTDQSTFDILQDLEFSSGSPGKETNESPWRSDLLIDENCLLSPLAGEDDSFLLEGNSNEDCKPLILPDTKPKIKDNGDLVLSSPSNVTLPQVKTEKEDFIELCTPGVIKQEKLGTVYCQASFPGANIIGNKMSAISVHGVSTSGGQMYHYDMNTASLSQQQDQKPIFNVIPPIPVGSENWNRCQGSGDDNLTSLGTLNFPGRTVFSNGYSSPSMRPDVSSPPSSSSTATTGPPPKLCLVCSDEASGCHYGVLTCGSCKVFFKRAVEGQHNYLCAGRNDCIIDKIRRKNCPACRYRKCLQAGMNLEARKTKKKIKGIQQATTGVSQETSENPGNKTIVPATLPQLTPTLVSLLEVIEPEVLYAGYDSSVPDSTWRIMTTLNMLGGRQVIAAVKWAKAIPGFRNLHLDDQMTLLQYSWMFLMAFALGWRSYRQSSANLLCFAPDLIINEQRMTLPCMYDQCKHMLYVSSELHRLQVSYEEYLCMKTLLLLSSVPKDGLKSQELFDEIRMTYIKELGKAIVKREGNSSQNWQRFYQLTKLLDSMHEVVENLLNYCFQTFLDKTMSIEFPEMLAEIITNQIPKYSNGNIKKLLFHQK
Cytochrome P450 2C9 (Homo sapiens), sequence (P11712 whole entry, looked up): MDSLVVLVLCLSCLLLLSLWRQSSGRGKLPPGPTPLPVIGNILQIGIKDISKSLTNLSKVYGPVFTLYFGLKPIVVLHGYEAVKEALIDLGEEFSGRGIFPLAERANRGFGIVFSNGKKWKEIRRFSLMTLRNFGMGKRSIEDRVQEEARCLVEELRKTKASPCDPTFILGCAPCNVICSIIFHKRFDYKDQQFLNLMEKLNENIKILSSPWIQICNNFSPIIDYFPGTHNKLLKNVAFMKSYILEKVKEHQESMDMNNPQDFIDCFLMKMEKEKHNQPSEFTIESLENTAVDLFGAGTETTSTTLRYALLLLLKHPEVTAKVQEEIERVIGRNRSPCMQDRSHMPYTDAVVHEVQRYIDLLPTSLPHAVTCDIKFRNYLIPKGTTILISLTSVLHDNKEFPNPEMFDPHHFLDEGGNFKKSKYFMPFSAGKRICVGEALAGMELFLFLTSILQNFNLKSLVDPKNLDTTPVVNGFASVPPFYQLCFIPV

Regarding `COc1ccc(-c2nc3cnc(N4CCN(C)CC4)nc3n(Cc3ccc(F)cc3)c2=O)cc1`, the Potency in test [1] was > 11.4 µM (inactive); in test [3], 10 µM (active); in [5], > 9.22 µM (inactive); in test [6], > 46 µM (inactive). For the same molecule, the activity change, negative = inhibition in test [2] was 99.5% [activator] (active); in test [4], 113% [activator] (active); in test [8] it was 0.278% (inactive). The Potency entry in test [7], in test [9], in [10], in test [11] and in test [12] was “inactive” in each case. Also, the figures for the max response in [8] (setting [18]) and in test [8] (setting [19]) were 11.6% and 10.9%, respectively.
For `N#Cc1cccc(-c2nc3cnc(Oc4cccc(Cl)c4)nc3n(C3CC3)c2=O)c1`, the Potency in [1] was > 11.4 µM (inactive); in test [3], 2.51 µM (active); in test [5] it was > 9.22 µM (inactive); in test [6], > 46 µM (inactive); in [16], 3.16 µM (active). For the same molecule, the activity change, negative = inhibition in [2] was -1.53% (inactive); in test [4] it was 12.5% (inactive); in test [8], -3.65% (inactive). For the same molecule, in test [13], the activity, negative = inhibition is -10.1% (inactive). The molecule was classed as inactive in [14]. Also, the Potency result in [15], in test [7], in [9], in [10], in test [11] and in test [12] was “inactive” each time. Further, the max response in test [8] (setting [18]) is 11%; in test [8] (setting [19]), 8.29%.
As for `COc1ccc(-n2c(=O)cnc3cnc(OC)nc32)cc1`, the Potency is > 11.4 µM (inactive) in test [1]; > 9.22 µM (inactive) in test [5]; > 46 µM (inactive) in test [6]; 15.8 µM (active) in [9]; 14.1 µM (active) in [10]. Also, the results for the activity change, negative = inhibition in test [2], in test [4] and in [8] were -6% (inactive), -7.79% (inactive) and 4.86% (inactive), respectively. Moreover, in test [13], the activity, negative = inhibition is -11.2% (inactive). In addition, in [14], the molecule was called inactive. Also, the Potency entry in [15], in test [11] and in test [12] was “inactive” in each case. Also, the max response in test [8] (setting [18]) is 24.2%; in test [8] (setting [19]), 29.5%.
Regarding `COCCNc1nc(-c2ccccc2Cl)nc2ccccc12`, the Potency is 11 µM (inactive) in [1]; 0.126 µM (active) in test [3]; > 46 µM (inactive) in [5]; > 46 µM (inactive) in test [6]; 15.8 µM (active) in test [9]; 8.91 µM (active) in test [10]. The results for the activity change, negative = inhibition in [2], in test [4] and in test [8] were -0.0888% (inactive), 7.18% (inactive) and 3.23% (inactive), respectively. Moreover, the activity, negative = inhibition in test [13] is -3.65% (inactive). In addition, the outcome in [14] was inactive. Further, the Potency entry in test [17], in test [11] and in test [12] was “inactive” each time. Besides, the max response was 2.91% in test [8] (setting [18]) and 4.03% in [8] (setting [19]).
For `CNc1ncnc2ccc(-c3ccccc3CN(C)C)cc12`, the Potency was > 11.4 µM (inactive) in test [1]; 3.16 µM (active) in test [3]; > 46 µM (inactive) in [5]; > 46 µM (inactive) in test [6]; 7.94 µM (active) in [7]; 25.1 µM (active) in [9]. The Potency in test [10] was 12.6 µM (active). The activity change, negative = inhibition in test [2] is -22.5% (inactive); in test [4] it was -2.46% (inactive); in [8], 4.45% (inactive). Also, the activity, negative = inhibition in test [13] was -1.81% (inactive). Also, the outcome in [14] was inactive. Besides, the Potency result in test [15], in test [17], in [11] and in test [12] was “inactive” throughout. The max response was found to be 6.85% in test [8] (setting [18]) and 10.7% in [8] (setting [19]).
For the molecule `Cc1ccccc1-c1cc(NCCN2CCOCC2)ncn1`, the results for the Potency in test [1], in test [3] and in test [6] were > 11.4 µM (inactive), 31.6 µM (active) and > 46 µM (inactive), respectively. Besides, the activity change, negative = inhibition was -3.13% (inactive) in test [2], -3.03% (inactive) in [4] and -1.17% (inactive) in test [8]. Further, the activity, negative = inhibition in test [13] is 2.72% (inactive). The result in [14] was inactive. In addition, the Potency result in test [15], in [7], in [9], in [10], in test [11] and in test [12] was “inactive” each time. Moreover, the max response in test [8] (setting [18]) is -3.29%; in test [8] (setting [19]) it was -5.46%.
